In PubChem BioAssay:
Entries with a potency or affinity are not part of this list. Records with an inconclusive call do not appear. Activity calls are given as the source filed them.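 Rule for the calls, unless noted: active = a fitted half-maximal concentration no higher than twice the top valid tested dose, with signal falling as cells die; inconclusive = flat curve between -70% and -30%, or poor fit; inactive = the rest, including signal rising instead of falling.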

Columns and labels:
[1] = Cryptococcus neoformans growth inhibition, dose response, Alamar Blue, cherry-picks (AID 686998;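 active = falling signal with fitted half-maximal potency no higher than twice the top valid tested dose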)
[2] = inducers of Cryptococcus neoformans cell lysis, dose response, AK release luminescence, cherry-picks (AID 687000;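 active = fitted dose curve reaches 40% lysis signal rise at or below the highest valid concentration tested for that sample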;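 note: luminescent detection of adenylate kinase leaking from lysed yeast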)
[3] = HepG2 cell cytotoxicity, dose response, cytotoxicity control, cherry-picks, set 2 (AID 687002;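 active = a dose-response fit showing signal loss, with half-maximal concentration no higher than twice the top tested dose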)
[4] = HeLa cell cytotoxicity, dose response, cytotoxicity control, ATP luminescence, cherry-pick samples (AID 687004)

Measured: outcome

COc1cccc(S(=O)(=O)Nc2ccc3c(c2)[C@@H]2C[C@@H](CC(=O)NCc4cccc(F)c4)O[C@H](CO)[C@@H]2O3)c1
inactive: [1] | [2] | [3] | [4]

CCc1ccc(NC(=O)C2NC(=O)CC2c2ccccc2)cc1 (stereo not given)
inactive: [1] | [2] | [3] | [4]

N#C[C@@H]1[C@@H](c2ccccc2)[C@@H](CO)N1C(=O)Cc1ccccc1
inactive: [1] | [2] | [3] | [4]

O=C(CSc1ncnc2c1cnn2-c1ccc(F)cc1)NC1CCCC1
inactive: [1] | [2] | [3] | [4]

COc1ccccc1-c1ccc2c(c1)O[C@@H](CN(C)C(=O)c1cccnc1)[C@H](C)CN([C@@H](C)CO)S2(=O)=O
inactive: [1] | [2] | [3] | [4]

CC(=O)N1[C@@H]2c3ccc(-c4ccccc4)c(=O)n3C[C@H]1[C@H](CO)[C@H]2C(=O)Nc1ccccc1
inactive: [1] | [2] | [3] | [4]

COc1ccc(NC(=O)N(C)C[C@H]2OCc3ccccc3-c3c(n(C)c4ccccc34)C(=O)N([C@H](C)CO)C[C@@H]2C)cc1
inactive: [1] | [2] | [3] | [4]

COc1ccc(NC(=O)N(C)C[C@H]2OCCCC[C@H](C)Oc3ccc(NC(=O)C4CCCCC4)cc3C(=O)N([C@@H](C)CO)C[C@@H]2C)cc1
inactive: [1] | [2] | [3] | [4]

CC(=O)N1CCN(c2ccc(NC(=S)NC(=O)c3ccc(C)c([N+](=O)[O-])c3)cc2)CC1
inactive: [1] | [2] | [3] | [4]

CC(C)NC(=O)Nc1ccc2c(c1)C(=O)N([C@H](C)CO)C[C@@H](C)[C@H](CN(C)C(=O)Nc1ccccc1)OCCCC[C@@H](C)O2
inactive: [1] | [2] | [3] | [4]
